# The supplement of paper PMC6555819
# How the values were obtained:
# Assay in all cases: PBM binding z-score (relative to random genomic background probes); higher = stronger binding; sequences stand for … in GC…GCGATTGACAGCGTAGAATGAAGG
# [1] = tested on: FXR:RXRa (NR concentration 270 nM, RXRa partner concentration 90 nM)
# Summary of the method: (§1)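 For binding z-scores, the reference was random background probes on custom Agilent 4×180K protein-binding microarrays. These arrays were incubated 1 h with ligand-free nuclear receptor dimers in PBS pH 7.4, 2% milk, 0.02% Triton X-100, 1 mM DTT, 0.2 mg/mL BSA and 0.4 mg/ml salmon testes DNA. Fluorescence was scanned after antibody detection of each partner (one per run) and regression-normalized.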
# [2] = tested on: LXRa:RXRa (NR concentration 270 nM, RXRa partner concentration 90 nM)
# Summary of the method: as §1
# [3] = tested on: LXRa homodimer (NR concentration 270 nM)
# Summary of the method: as §1
# [4] = tested on: LXRb:RXRa (NR concentration 270 nM, RXRa partner concentration 90 nM)
# Summary of the method: as §1
# [5] = tested on: LXRb homodimer (NR concentration 270 nM)
# Summary of the method: as §1
# [6] = tested on: PPARa:RXRa (NR concentration 270 nM, RXRa partner concentration 90 nM)
# Summary of the method: as §1
# [7] = tested on: PPARg:RXRa (NR concentration 180 nM, RXRa partner concentration 90 nM)
# Summary of the method: as §1
# [8] = tested on: PPARg:RXRa 270nM:90nM, anti-RXR (NR concentration 270 nM, RXRa partner concentration 90 nM)
# Summary of the method: as §1
# [9] = tested on: PPARg:RXRa 30nM:10nM, anti-RXR (NR concentration 30 nM, RXRa partner concentration 10 nM)
# Summary of the method: as §1
# [10] = tested on: PPARg:RXRa 90nM:30nM, anti-RXR (NR concentration 90 nM, RXRa partner concentration 30 nM)
# Summary of the method: as §1
# [11] = tested on: PPARg:RXRa DBDmut IVT, anti-RXR (DBD mutation: RXRa K156A/R161A, NR concentration 270 nM, RXRa partner concentration 90 nM)
# Summary of the method: as §1
# [12] = tested on: PPARg:RXRa IVT, anti-PPARg (NR concentration 270 nM, RXRa partner concentration 90 nM)
# Summary of the method: as §1
# [13] = tested on: PPARg DBDmut:RXRa IVT, anti-PPARg (DBD mutation: PPARg1 K132A/R137A, NR concentration 270 nM, RXRa partner concentration 90 nM)
# Summary of the method: as §1
# [14] = tested on: PPARg DBDmut IVT, anti-PPARg (DBD mutation: PPARg1 K132A/R137A, NR concentration 270 nM)
# Summary of the method: as §1
# [15] = tested on: PPARg homodimer (NR concentration 180 nM)
# Summary of the method: as §1
# [16] = tested on: PXR:RXRa (NR concentration 270 nM, RXRa partner concentration 90 nM)
# Summary of the method: as §1
# [17] = tested on: PXR homodimer (NR concentration 270 nM)
# Summary of the method: as §1
# [18] = tested on: RARa:RXR (NR concentration 270 nM, RXRa partner concentration 90 nM)
# Summary of the method: as §1
# [19] = tested on: RARa homodimer (NR concentration 270 nM)
# Summary of the method: as §1
# [20] = tested on: RARb:RXRa (NR concentration 270 nM, RXRa partner concentration 90 nM)
# Summary of the method: as §1
Sequence,PBM binding z-score [1],PBM binding z-score [2],PBM binding z-score [3],PBM binding z-score [4],PBM binding z-score [5],PBM binding z-score [6],PBM binding z-score [7],PBM binding z-score [8],PBM binding z-score [9],PBM binding z-score [10],PBM binding z-score [11],PBM binding z-score [12],PBM binding z-score [13],PBM binding z-score [14],PBM binding z-score [15],PBM binding z-score [16],PBM binding z-score [17],PBM binding z-score [18],PBM binding z-score [19],PBM binding z-score [20]
GCGACTGGGGCATCAGCAGGTTACCCTAACTTAA,-0.187,-0.0714,-0.26,0.646,-1.16,1.32,0.617,0.949,-0.87,0.118,3.51,2.87,-0.922,-0.0321,0.248,0.197,-0.267,0.596,-0.765,0.794
CCAGCCAGGTGAGAAGGTAACTCAGCCTCGATTA,-0.27,-0.406,-0.377,-0.292,-0.967,0.458,0.262,1.03,-0.318,0.318,0.886,0.642,-1.31,-0.676,-0.199,-0.486,-0.622,-0.386,-0.592,0.364
ATATGTAGGTTAGCTGGGGTCAGTCAGACTAGGC,2.47,4.36,0.893,3.37,0.881,4.38,5.08,4.38,1.86,3.72,6.39,6.31,2.61,1.83,1.96,5.06,1.14,3.81,0.813,2.88
GCTGCTAGATCAACTGATGGTCAGCTAAAGCTCG,-0.351,-0.658,-0.708,-0.94,-1.09,-0.675,-0.337,-0.606,-0.466,-0.434,-0.127,-0.576,-0.911,-0.65,-0.483,-0.788,-0.885,-0.512,-1.53,-0.39
TAGCCTATGTCATTCAGGGGCCAGTATAGAAAGC,-0.275,-0.326,-0.461,-0.0773,0.117,-0.00609,0.175,-0.205,-0.271,-0.159,0.367,0.511,-0.0468,0.315,-0.12,-0.141,-0.435,0.125,-0.558,0.742
GCAGACAGGTGAAACGCAGGTACCTCAGGGTGGC,-0.505,-0.351,-1.08,-0.737,-1.1,0.616,0.419,-0.439,-0.666,-0.889,0.673,0.204,-1.1,-1.9,-1.33,-0.784,-0.782,-0.474,-1.48,0.346
GTACCAAGGTGAATAGGTCGTTGACGAGTAGGCG,1.08,0.711,-0.12,0.495,-0.439,2.45,1.58,1.84,0.445,1.35,1.8,2.86,0.144,-0.0212,1.04,0.88,0.00593,1.93,-0.182,2.23
TTACCAAGCTGAGCTGAGGTCGTTGATCCAACTC,0.0307,-0.149,-0.687,-0.148,-1.09,0.413,-0.752,-0.18,-0.479,-0.597,-0.796,-0.588,-0.701,-1.02,-1.16,1.06,0.0399,0.708,-1.15,0.0389
GGGACTGGGGCAAAGCAGGTTACCATAAGGTTGG,0.776,0.705,0.405,1.24,1.22,2.6,3.59,3.37,0.646,2.33,4.85,5.97,0.631,0.017,1.03,1.21,0.82,1.18,-0.119,1.39
GTACCAAGGTGAGTAGGTCGTTGATGAGTAGGCG,0.04,0.0147,-0.31,-0.286,-0.924,1.17,0.822,0.888,-0.11,0.35,1.77,2.68,-0.145,-1.14,0.691,0.089,0.0427,0.391,0.166,1.16
GGAACGAGGGCATTCGAGTTGATTGCATGGCGAT,0.926,1.7,-0.316,0.105,-0.391,1.4,0.653,0.598,-0.244,0.242,2.85,2.45,0.178,-0.205,-0.105,3.88,1.55,1.03,-0.634,1.84
